From the supplement of paper PMC10338343
± gives the standard deviation.

test system: MILI (PIWIL2) piRISC loaded with L1MC piRNA (26 nt); assay: pre-steady-state target cleavage rate (min^-1); guide: L1MC piRNA 5'p-UAACUAAAUACUAUGCAAGCUGUAGG; MIWI and MILI are mouse PIWI proteins and EfPiwi is from a freshwater sponge; tags in brackets are library labels; higher = faster piRNA-guided slicing of the target; conditions: auxiliary factor: 500 nM mouse GTSF1
Procedure: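 Cleave-'n-Seq: a library of target RNAs (target site embedded in constant flanks, ACAGCATTCCGCGTTAGTGATATCCG... 5' flank; DNA-blocked outside the site) at 0.1 nM was incubated with 1 nM active mouse MILI or MIWI piRISC (synthetic 5'-monophosphorylated piRNA guide) with or without 500 nM mouse GTSF1 at 33 °C for 1 min to 16 h. Uncleaved targets were sequenced and normalised to non-target controls, and the pooled three trials were fitted to a burst-and-steady-state model to give the pre-steady-state cleavage rate (min^-1; k3 is constrained to at most 1e-4). Sequence is the target site only; target names encode pairing extent (gX:gY) and contiguous / 1-mismatch / 2-mismatch / bulge geometry. Fits with R² ≤ 0 are excluded.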

Row | Sequence | pre-steady-state target cleavage rate
1 | UCCUGGAUGUCCUAGCAUAGUAUUUACUUA | 0.0287 ± 0.0091
2 | UCCUGGAUGUCGAAGCAUAGUAUUUAGUUU [g2:g16:cont:t1U] | 0.0307 ± 0.0082
3 | UCCUGGUUCAGCUUGCAAAGUAUUUAGUUA | 0.137 ± 0.018
4 | UCCUGGAUGUGCUAGCAAAGUAUUUAGUUA | 0.0105 ± 0.0034
5 | UCCUCCUACAGCUUGCAUAGUAAAUAGAAA | 0.0692 ± 0.02
6 | UCCUGGAUCAGCUUGCAUAGUAAUUAGUUA | 0.233 ± 0.013
7 | UCCUCCUACAGCAAGCAUAGUAUUUACAAA | 0.172 ± 0.032
8 | UCCUGCUACAGCUUGCAUAGUAAAAAGAAA | 0.0111 ± 0.0048
9 | UCCUGGAUGAAGCUUGCAUAGUAUUUAGUUA | 0.224 ± 0.02
10 | UCCUGGAAGAGCUUGCAAAGUAUUUAGUUA | 0.075 ± 0.012
11 | UCCUGCUACAGCUUGCAUUGUAAUUAGUUA | 0.201 ± 0.024
12 | UCCUGGAUGUCGAUGCAUAGUAUUAAGUUA | 0.122 ± 0.017
13 | UCCUCCUACACCUUGCAUUGUAUUUAGUUA | 0.184 ± 0.021
14 | UCCUGCUACACCUUGCAUAGUAUUUUGUUA | 0.1 ± 0.032
15 | UCCUGGAUGUCGUUGCAUAGUAUUUAGAUA | 0.0436 ± 0.017
16 | UCCUGGUACAGCUAGCAUAGUUUUUAGUUA | 0.0495 ± 0.011
17 | UCCUGGAAGUGCUUGCAUAGUAUUUAGAAA | 0.00889 ± 0.0052
18 | UCCUGGAUGAGCUUGCAAUGUAUUUAGUUA | 0.0269 ± 0.0097
19 | UCCUGGAUCAGCUUGCAUAGUAAUUUGUUA | 0.114 ± 0.025
20 | UCCUGCAAGAGCUUGCAUAGUAUUUAGUUA | 0.292 ± 0.025
21 | UCCUGGAUGUGCUUGCAUAGUAUUUAGUA | 0.111 ± 0.019
22 | UCCUGGAUCAGCUUGCCAUAGUAUUUAGUUA | 0.0992 ± 0.014
23 | UCCUCCUACAGCUUGCAUUGUAUUUAGUAA | 0.182 ± 0.02

same assay, conditions: auxiliary factor: none (no GTSF1)

Row | Sequence | pre-steady-state target cleavage rate
24 | UCCUGGAUGUCGAAGCAUAGUAUUUAGUUU [g2:g16:cont:t1U] | 0.00447 ± 0.0018
25 | UCCUGGUUCAGCUUGCAAAGUAUUUAGUUA | 0.0176 ± 0.0038
26 | UCCUGGAUGUGCUAGCAAAGUAUUUAGUUA | 0.00469 ± 0.0015
27 | UCCUGGAUGUCGAACGAUAGUUUUAAGUUA | < 0.0001
28 | UCCUGGAUCAGCUUGCAUAGUAAUUAGUUA | 0.0101 ± 0.0024
29 | UCCUGGAUGAAGCUUGCAUAGUAUUUAGUUA | 0.0106 ± 0.0031
30 | UCCUGGAAGAGCUUGCAAAGUAUUUAGUUA | 0.00782 ± 0.0029
31 | UCCUGCUACAGCUUGCAUUGUAAUUAGUUA | 0.00494 ± 0.0018
32 | UCCUGGAUGUCGAUGCAUAGUAUUAAGUUA | 0.0035 ± 0.0025
33 | UCCUCCUACACCUUGCAUUGUAUUUAGUUA | 0.0078 ± 0.002
34 | UCCUGGUACAGCUAGCAUAGUUUUUAGUUA | 0.00928 ± 0.0026
35 | UCCUCCUACAGCUUGCAUAGGUAUUUAGUUA | 0.00373 ± 0.0024
36 | UCCUGGAUGAGCUUGCAAUGUAUUUAGUUA | 0.00445 ± 0.0026
37 | UCCUGCAAGAGCUUGCAUAGUAUUUAGUUA | 0.00624 ± 0.0028
38 | UCCUGGAUGUGCUUGCAUAGUAUUUAGUA | 0.00483 ± 0.0024
39 | UCCUGGAUGUCGAACGUUAGCAUUUAGUUA | < 0.0001
40 | UCCUCCUACAGCUUGCAUUGUAUUUAGUAA | 0.00398 ± 0.002
